# Only some compounds are listed: those with a hit (about 0.48% of all), similar ones and a draw of the others.
# TLR4 MyD88 blk – inhibitors of human TLR4-MyD88 binding. Toll-like receptor 4 (Homo sapiens), O00206. Cell-based TLR4-MyD88 binding inhibition assay. inhibition, % at 10 µM. hit rate 0.06% among 16,000; in the data active means inhibition above about 45%
# OPRK1 antag MB – antagonists of human kappa opioid receptor OPRK1, Maybridge library | OPRK1 cells, antagonist mode, fluorescence readout | hit rate 0.4% among 16,000 | inhibition, % at 9 µM; in the data active means inhibition above about 50%
# * marks the source's active call; other numbers are inactive results.
SMILES,TLR4 MyD88 blk,OPRK1 antag MB
CCN(C(=S)Nc1ccccc1OC)c1ccccc1,8.2,25.6
COc1ccccc1NC(=O)NCCN1CCN(Cc2ccccc2)CC1,4.4,80.2*
O=C(NCCCn1ccnc1)c1ccccc1NS(=O)(=O)c1ccc(Cl)cc1,0.3,0.4
Cc1ccc(-n2c(N)n[nH]c2=S)cc1,1.0,9.6
Cn1c(=O)c2c3nc4ccccc4cc3c(=O)n(C)c2n(C)c1=O,-0.5,10.8
CS(=O)(=NS(=O)(=O)c1cc(S(=O)(=O)c2ccccc2)cs1)c1ccc(Cl)cc1 (stereo not given),-7.8,-21.2
CN(C)c1ccc(-n2nnnc2SCc2ccc(Cl)cc2)cc1,-11.3,58.6*
Cn1c(SCC(=O)Nc2cccc(Cl)c2)nnc1-c1ccc(OCC(F)(F)F)nc1,-4.3,-1.8
CCNc1nc2ccc(Cl)cc2nc1NCC,1.6,-1.2
CN(C)c1ccc(-n2nnnc2SCC(=O)c2cc3ccccc3o2)cc1,1.2,1.9
CC(C)(C)OC(=O)N1CCCN(S(=O)(=O)c2cccc3nsnc23)CC1,4.0,1.1
Cc1noc(C)c1NC(=O)NCCN1CCN(Cc2ccccc2)CC1,2.5,-7.2
CSc1nn(-c2c(Cl)cc(C(F)(F)F)cc2Cl)c(N)c1C#N,2.0,-7.2
CCOC(=O)C1CCCN(C(=O)c2ccc(OC)c(OC)c2)C1 (stereo not given),4.6,13.1
c1ccc(-c2cnsc2-c2ccccc2)cc1,-0.6,11.9
O=[N+]([O-])c1cccc(-c2ccc(/C=N/NC(=S)NCc3ccco3)o2)c1,-7.8,8.0
COC(=O)c1cc(C)c(-c2ccc(-c3ccccc3F)cc2)s1,5.8,7.4
COc1cc([N+](=O)[O-])c(OC)cc1SCc1n[nH]c(=S)n1-c1ccc(C)cc1,-7.1,76.4*
O=S(=O)(CCO/N=C/c1cccs1)c1ccc(Cl)cc1,-3.6,3.7
O=C(Nc1cc(Cl)cc(Cl)c1)c1ccccc1F,-10.9,27.8
Cn1c(=O)c2cc3cc(Cl)ccc3nc2c2c(=O)n(-c3ccccc3)c(=O)n(-c3ccccc3)c21,1.4,70.1*
CCOC(=O)C1CCN(Cc2cccc(NC(=O)c3ccco3)c2)CC1,0.9,55.6*
CCOC(=O)c1cc(C#N)c(Sc2n[nH]c(C(C)(C)C)n2)nc1C(F)(F)F,1.3,6.6
Cc1c(N2CCCC2)cc2c(c1N)C(C)(C)CC2(C)C,0.7,-12.6
COC(=O)C1=C(C)NC2=C(C(=O)CC(C)(C)C2)C1c1ccc(OC)c(O)c1 (stereo not given),-0.7,-17.4
SMILES,TLR4 MyD88 blk,OPRK1 antag MB
COc1ccc(C(=O)Nc2ccccc2)cc1OC,1.2,-2.0
CCOC(=O)c1ccc(N2CC3CCCCN3C2c2cccc(OC)c2O)cc1 (stereo not given),-1.4,59.9*
O=[N+]([O-])c1ccc(-c2ccc(/C=N/NC(=S)Nc3cccc(F)c3)o2)cc1,8.6,151.8*
Clc1ccc2nc3c(nc2c1)Nc1ccccc1S3,43.1,90.3*
CCOC(=O)C1CCN(c2ccccc2CN2CCN(c3ccccc3OCC)CC2)CC1,4.8,-1.1
COC(=O)c1cc(-c2ccc(OC)cc2)c(-c2ccc(OC)cc2)s1,-9.7,78.4*
CCC12CC3CC(C1)CC(C(=O)O)(C3)C2,1.9,-1.2
O=[N+]([O-])c1ccc(C2Nc3ccc(F)cc3N2)s1 (stereo not given),23.6,26.4
NNC(=O)CSCC(=O)Nc1ccccc1,-9.7,0.8
COC(=O)C1C(c2ccccc2)NC(c2ccccc2)C(C(=O)OC)S1(=O)=O (stereo not given),-10.1,-25.0

# Screens from PubChem.
